Laboratory results: PubChem BioAssay (NCI)
The panel holds about 83,000 compounds, 20% with a hit somewhere; the sample as a whole holds those more often.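 Step 1: grow cells in 96-well plates. Step 2: add test compound at a single concentration. Step 3: incubate 48 h. Step 4: record percent growth.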 Unmarked numbers belong to inactive results. Calls of active or inactive are those of the source. How the source made its calls: active means growth percent below 10; inactive means the rest.

How the values were obtained:
Assay in all cases: NCI-60 one-dose screen, 48 h (100 = growth as untreated, 0 = no growth, -100 = all killed)
Details in all cases: 10 µM unless noted
NCI-H226 lung = tested on: NCI-H226 lung
NCI-H322M lung = tested on: NCI-H322M lung
HOP-62 NSCLC = tested on: HOP-62 NSCLC
NCI-H460 lung = tested on: NCI-H460 lung
HOP-92 NSCLC = tested on: HOP-92 NSCLC
NCI-H522 lung = tested on: NCI-H522 lung
A549/ATCC NSCLC = tested on: A549/ATCC NSCLC
786-0 renal = tested on: 786-0 renal
DU-145 prostate = tested on: DU-145 prostate
K-562 leukemia = tested on: K-562 leukemia
MALME-3M melanoma = tested on: MALME-3M melanoma
MDA-MB-231 breast = tested on: MDA-MB-231 breast
RXF 393 renal = tested on: RXF 393 renal
SF-268 CNS = tested on: SF-268 CNS
SF-295 CNS = tested on: SF-295 CNS
SF-539 CNS = tested on: SF-539 CNS
UACC-257 melanoma = tested on: UACC-257 melanoma
M14 melanoma = tested on: M14 melanoma
COLO 205 colon = tested on: COLO 205 colon

SMILES	growth (NCI-H226 lung) [%]	growth (NCI-H322M lung)	growth (HOP-62 NSCLC)	growth (NCI-H460 lung)	growth (HOP-92 NSCLC)	growth (NCI-H522 lung)	growth (A549/ATCC NSCLC)	growth (786-0 renal) [%]	growth (DU-145 prostate) [%]	growth (K-562 leukemia)	growth (MALME-3M melanoma)	growth (MDA-MB-231 breast)	growth (RXF 393 renal)	growth (SF-268 CNS) [%]	growth (SF-295 CNS)	growth (SF-539 CNS)	growth (UACC-257 melanoma)	growth (M14 melanoma)	growth (COLO 205 colon)
OC(CBr)c1ccnc2ccccc12 (configuration not stated)	92.3	102%	99.1%	105%	89.3%	71.8%	96.3%	99.1	109	92%	96.3%	103%	107%	100	96.6%	102%	99.6%	98%	–
N#Cc1cnn2c(-c3ccc(Cl)cc3)nc(NC3CC3)nc12	97.4	87.5%	98.3%	100%	97.5%	90.6%	84.4%	89.8	88.8	–	125%	101%	93.7%	84.4	89.8%	89.2%	111%	108%	–
CCn1nc(C#Cc2c(C)ccc3c(Nc4ccc(Cl)cc4)nccc23)c2c(N)ncnc21	14.8	29.2%	-0.0802% (active)	10.6%	13.6%	-15.4% (active)	16.8%	14.1	34.9	12.8%	-40.6% (active)	8.63% (active)	-4.58% (active)	17.5	4.88% (active)	-31.6% (active)	-9.69% (active)	5.1% (active)	–
O=C(CCCCCCCn1cc(-c2cccnc2)nn1)Nc1ccccc1-c1ccccc1	55.4	65.3%	61.1%	29.3%	96.5%	27.5%	36.9%	53.4	37.2	23.7%	–	59.6%	80.4%	63.8	-15.9% (active)	-7.88% (active)	65.6%	17.3%	–
Cc1nc(Nc2ccc(NC(=S)Nc3ccccc3)cc2)c2ccccc2n1	97.4	103%	118%	107%	115%	105%	95.9%	103	125	78.5%	99.5%	97.6%	–	111	99.5%	100%	101%	–	106%
Cc1cc(-c2ccc(N(C)C)cc2)c2sc(=O)[nH]c2n1	64.6	78.1%	70.2%	65.2%	85.5%	56.5%	66%	77.2	98.8	24.5%	71.1%	71.4%	51.2%	69.5	48.6%	52.9%	81.4%	44.5%	–
CCN(CC)CCCNC(=O)c1ccc(N)cc1O	87.9	90.4%	95.6%	108%	89.6%	96.6%	103%	105	–	12.3%	91.2%	94.6%	91.3%	93.8	99.7%	98.4%	99.3%	94.5%	–
NS(=O)(=O)Oc1ccc(-c2sc3cc(O)ccc3c2C(=O)c2ccc(OCCN3CCCCC3)cc2)cc1	79	90.6%	67%	20.3%	60.4%	65.8%	33.4%	71.6	51.2	14.1%	63.7%	72%	66.8%	68.4	48.1%	62.8%	-44.2% (active)	-17% (active)	–
COc1cccc(CCC2CCCN(c3cc(C)nc(N)n3)C2)c1 (configuration not stated)	55.9	40%	59.4%	14.3%	23%	2.3% (active)	29.1%	19	25.9	10.9%	55.2%	22.7%	22.3%	42.6	14.7%	10.1%	44.5%	6.51% (active)	–
CC(C)OC(=O)NNC(=O)c1ccncc1	107	92.3%	108%	106%	113%	88.9%	105%	104	111	110%	93%	108%	120%	104	113%	97.2%	105%	–	110%
Fc1ccc(Nc2nc3nonc3nc2Nc2ccc(F)cc2)cc1	14.9	1.32% (active)	-5.63% (active)	1.64% (active)	-30.5% (active)	-23.9% (active)	6.26% (active)	–	23.8	9% (active)	1.97% (active)	-20.5% (active)	9.9% (active)	18.5	-20.7% (active)	-7.76% (active)	-13.5% (active)	–	-80.2% (active)
CCNCCNc1cc(C2CCCC2)c(C#N)c2nc3ccccc3n12	46.1	23.7%	33.9%	2.84% (active)	52.3%	6.72% (active)	7.98% (active)	20	28	-28.3% (active)	-46.6% (active)	-45% (active)	-32.4% (active)	22.1	-61.7% (active)	-82.4% (active)	-27.3% (active)	-25.7% (active)	–
COc1ccc2cc(-c3ccc(C(=O)NN)c(C)n3)ccc2c1	103	94.6%	101%	104%	96.2%	69.8%	93.1%	95.1	103	–	92.5%	97.4%	113%	91.9	99%	103%	99.6%	–	104%
CSc1ccc(Cl)c(C(=O)Nc2sccc2C(N)=O)c1	79.9	124%	107%	101%	75.6%	92.2%	85.6%	94.2	102	110%	141%	99%	60.2%	93.7	123%	99.8%	104%	123%	–
CCCCN(CCCC)CCCn1c(=O)c2sc3ncccc3c2n2nnc(-c3ccccc3)c12	105	103%	105%	105%	74.8%	89.5%	102%	108	114	108%	–	93.8%	111%	112	–	99.6%	104%	107%	–
